# Results taken from PubChem BioAssay.
# System: wheat germ agglutinin (Triticum aestivum), Alexa647-labelled
# Experiment: Alexa647-WGA lectin binding to printed small molecules – biochemical, small-molecule microarray, 635/667 nm fluorescence, artefact control for SMM control-protein annotation, profiling panel (AID 1140);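 note: score merges 667 nm feature emission with signal to noise over triplicate slides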
# Conditions: WGA-A647 binding, 635 nm fluorescence, higher = more signal
row,SMILES,composite z-score
1,C=CCc1cccc([C@@H]2[C@@H](C)CC[C@H]3C(=O)N4[C@H](c5cccc(CC=C)c5)[C@@H](C)CC[C@H]4C(=O)N23)c1,0.846
2,CCCCCCc1nc(C2CC2)c(C)c2c1[Si](C(C)C)(C(C)C)OC2,-0.982
3,CC(C)(C)OC(=O)CC[C@]1(C(=O)NCCN2CCOCC2)N=C(c2ccc(OCCCO)cc2)O[C@H]1c1ccccc1CN=[N+]=[N-],1.31
4,CCOC(=O)C[C@H]1[C@H](OC(=O)c2ccccc2-c2ccccc2)[C@@H](NC(=O)c2ccc(-c3ccccc3)cc2)c2cc(OCCCO)ccc2N1C(=O)Cc1ccc(OC)cc1,-0.12
5,C=CCN1C(=O)[C@@]2(Cc3ccccc3)N=C(c3ccc(OCCCO)cc3)O[C@H]2c2ccccc21,0.648
6,C=CCC(OC(C)=O)[C@@H]1[C@@H](N(Cc2cc3ccccc3o2)C(=O)c2ccc(C)cc2)c2cc(OCCCO)ccc2N1C(=O)c1ccc2ccccc2n1 (stereo partly specified),-0.475
7,C=C(C(=O)CC[C@H](OC(=O)c1ccccc1-c1ccccc1C(=O)O)c1ccc(CO)o1)C(C)C,0.0123
8,O=C(CS)NCCCCCNC(=O)[C@H]1C[C@H]2C(=O)N3CCC[C@H]3C(=O)N2[C@H]1c1ccc(O)cc1,-1.68
9,N#Cc1ccc(NN2C(C(O)CCc3ccccc3)C=CC3C(=O)N(c4ccccc4)C(=O)C32)cc1 (stereo unspecified),1.34
10,O=[N+]([O-])c1ccc(C[n+]2ccc3ccc(O)cc3c2)o1,1.12
11,Cc1ccc(S[C@]2(C(=O)NC(C)C)CC(=O)N(Cc3cc(C(F)(F)F)cc(C(F)(F)F)c3)[C@@H]2c2ccc(CO)cc2I)cc1,0.445
12,COC(=O)[C@@]1(Cc2ccccc2N=[N+]=[N-])N=C(c2ccc(OCCCO)cc2)O[C@H]1c1ccccc1CN=[N+]=[N-],0.727
13,O=C(NCc1ccccc1)c1ccc(Br)cc1[N+](=O)[O-],0.352
14,C=C(COC)/C(=C/C[C@H](OC(C)=O)c1ccc(OCCO)cc1)c1cnc2ccccc2c1,1.23
15,COc1cc2c(cc1OC)CN(C(=O)[C@H]1[C@@H]3C(=O)O[C@@H](c4ccccc4)[C@@H](c4ccccc4)N3[C@@H](c3ccccc3OCCO)[C@]13C(=O)Nc1ccc(C#CC4(O)CCCCCC4)cc13)CC2,1.08
16,COCCOC(=O)N1C(=O)[C@@]2(c3cc(C#CCCO)ccc31)[C@H](c1ccc(O)cc1)N1[C@H](c3ccccc3)[C@H](c3ccccc3)OC(=O)[C@H]1[C@@H]2C(=O)Nc1nc2ccccc2s1,0.658
17,CC[C@H]1C2=C3C(CC[C@H]4C(OC)OC[C@](C)([C@@H]34)N(C(=O)OC(C)(C)C)C2)C(CO)C1CO (stereo partly specified),1.06
18,CN(C)C(=O)[C@@]1(Cc2ccccc2N=[N+]=[N-])N=C(c2ccc(OCCCO)cc2)O[C@H]1c1ccccc1CN=[N+]=[N-],1.45

row,SMILES,composite z-score
1,CC(C)[C@H]1NC(=O)[C@@]23C(=O)N[C@@H](Cc4ccccc4)C2[C@H](C)[C@@]2(C)O[C@H]2C3/C=C/C/C=C\CNC(=O)[C@H](C)NC1=O (stereo partly specified),-1.03
2,O=C1c2ccccc2[C@](Cc2ccccc2I)(C(=O)NCc2ccccc2)[C@H](c2ccc(CO)cc2)N1Cc1ccccc1C(F)(F)F,-1.12
3,O=C1c2ccccc2[C@](Cc2ccccc2I)(C(=O)NCC(F)(F)F)[C@H](c2ccc(CO)cc2)N1Cc1ccccc1C(F)(F)F,0.479
4,CCC1=C2CN(Cc3ccccc3Br)[C@@H]([C@@H](O)Cc3ccccc3)C2C=CCC1 (stereo partly specified),0.291
5,C=CCc1cccc([C@H]2N[C@H](C(=O)O)CC[C@@H]2C)c1,-0.173
6,COC(=O)C1=CC(c2ccc(CO)cc2)=CC(c2cccs2)N(Cc2cccc(OC(F)(F)F)c2)C=C1C(=O)OC (stereo unspecified),1.4
7,C=C(CCCC)C(=O)CC[C@@H](OC(=O)c1cccnc1)c1cccc(OCCO)c1,0.59
8,CO[C@H]1COC(=O)[C@H](Cc2ccccc2)NC(=O)CC=C[C@@H](C)[C@H](OC)COC(=O)CC=C[C@@H]1C,-0.12
9,COCCOC(=O)N1C(=O)[C@@]2(c3cc(C#CCC(C(=O)OC)C(=O)OC)ccc31)[C@H](C(=O)N1CCN(c3ncccn3)CC1)[C@H]1C(=O)O[C@H](c3ccccc3)[C@H](c3ccccc3)N1[C@@H]2c1ccc(O)cc1,1.07
10,CCCC=C(CCC)[C@@H](NS(=O)(=O)c1cccc(C(F)(F)F)c1)c1ccc(C(=O)OC)cc1,0.295
11,NC(=O)[C@H]1[C@@H]2C(=O)O[C@@H](c3ccccc3)[C@@H](c3ccccc3)N2[C@@H](c2ccc(O)cc2)[C@]12C(=O)Nc1ccc(C#CCCO)cc12,-1.4
12,O=C(O)[C@@H]1Cc2c([nH]c3ccccc23)[C@@H](c2ccccc2)N1,0.0252
13,COc1cc2c(cc1OC)CN(C(=O)[C@@H]1[C@H]3C(=O)O[C@H](c4ccccc4)[C@H](c4ccccc4)N3[C@H](c3ccccc3OCCO)[C@@]13C(=O)Nc1ccccc13)CC2,0.849
14,CCCC=C(CCC)[C@@H](NS(=O)(=O)c1ccc(-c2ccccc2)cc1)c1ccc(C(=O)OC)cc1,-0.153
15,O=C/C=C/c1ccccc1Cl,0.687
16,[N-]=[N+]=NCc1ccccc1[C@H]1OC(c2ccc(OCCCO)cc2)=N[C@@]1(Cc1ccccc1N=[N+]=[N-])C(=O)NCc1ccccc1,1
17,O=C1c2ccccc2[C@](Cc2ccccc2I)(C(=O)O)[C@H](c2ccc(CO)cc2)N1C1CCCCC1,1.13
18,C=CCC(OC(C)=O)[C@@H]1[C@@H](N(Cc2cc3ccccc3o2)C(=O)Cc2ccc(F)cc2)c2cc(OCCCO)ccc2N1C(=O)c1ccc(-c2ccccc2)cc1 (stereo partly specified),-0.681
